Measurements from PubChem BioAssay (NCI).
About 83,000 compounds went through this panel and 20% of them were active in at least one assay; those are over-represented in the sample as a whole.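 For each line, cells grew in 96-well plates with the test compound present at a single concentration for 48 hours.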 Activity calls are given as the source filed them. The calls were made as follows: active = growth percent below 10; inactive = the rest.

Columns and labels:
Assay in all cases: NCI-60 one-dose screen, 48 h (100 = growth as untreated, 0 = no growth, -100 = all killed)
Details in all cases: 10 µM unless noted
NCI-H23 lung = system: NCI-H23 lung
NCI-H226 lung = system: NCI-H226 lung
NCI-H322M lung = system: NCI-H322M lung
HOP-62 NSCLC = system: HOP-62 NSCLC
NCI-H460 lung = system: NCI-H460 lung
NCI-H522 lung = system: NCI-H522 lung
A549/ATCC NSCLC = system: A549/ATCC NSCLC
786-0 renal = system: 786-0 renal
COLO 205 colon = system: COLO 205 colon
DU-145 prostate = system: DU-145 prostate
K-562 leukemia = system: K-562 leukemia
MALME-3M melanoma = system: MALME-3M melanoma
MDA-MB-231 breast = system: MDA-MB-231 breast
RXF 393 renal = system: RXF 393 renal
SF-268 CNS = system: SF-268 CNS
SF-295 CNS = system: SF-295 CNS
SF-539 CNS = system: SF-539 CNS
UACC-257 melanoma = system: UACC-257 melanoma
M14 melanoma = system: M14 melanoma

Measured: growth

O=c1c2cc(Br)cc(Br)c2nc(-c2ccc(Cl)cc2)n1/N=C/c1cccc(F)c1
active: 786-0 renal 9.97%
inactive: NCI-H23 lung 53.6% | NCI-H226 lung 40.9% | NCI-H322M lung 49.3% | HOP-62 NSCLC 10.8% | NCI-H460 lung 40.1% | NCI-H522 lung 38.9% | A549/ATCC NSCLC 48.6% | COLO 205 colon 54.3% | DU-145 prostate 91.4% | K-562 leukemia 63.2% | MALME-3M melanoma 63.3% | MDA-MB-231 breast 46.1% | RXF 393 renal 47.2% | SF-268 CNS 70.4% | SF-295 CNS 41% | SF-539 CNS 64.4% | UACC-257 melanoma 93% | M14 melanoma 67.5%

CN(C)c1nc(-c2ccco2)n2nc(-c3ccc(Cl)cc3)cc2n1
inactive: NCI-H23 lung 77.5% | NCI-H226 lung 52% | NCI-H322M lung 69.8% | HOP-62 NSCLC 38% | NCI-H460 lung 27.7% | NCI-H522 lung 71.5% | A549/ATCC NSCLC 49.6% | 786-0 renal 43.4% | COLO 205 colon 67.6% | DU-145 prostate 77% | K-562 leukemia 67.4% | MALME-3M melanoma 98.6% | MDA-MB-231 breast 54.3% | RXF 393 renal 51% | SF-268 CNS 66.6% | SF-295 CNS 56% | SF-539 CNS 63.4% | UACC-257 melanoma 98.7% | M14 melanoma 87%

CCCCCCCCCCCCCC1=NC(C)(C)CN1C(C)C
inactive: NCI-H322M lung 55.3%
active: NCI-H23 lung -4.87% | NCI-H226 lung 2.64% | HOP-62 NSCLC -79.7% | NCI-H460 lung -52.2% | NCI-H522 lung -61.7% | A549/ATCC NSCLC -50.2% | 786-0 renal -86.2% | COLO 205 colon -62.9% | DU-145 prostate 9.58% | K-562 leukemia -49.5% | MALME-3M melanoma -48.9% | MDA-MB-231 breast -56.7% | RXF 393 renal -65.9% | SF-268 CNS -53.5% | SF-295 CNS -52.8% | SF-539 CNS -79.2% | UACC-257 melanoma -57.5% | M14 melanoma -74.8%

C(=Nc1ccc(-c2ccc(N=Cc3ccccc3)cc2)cc1)c1ccccc1
inactive: NCI-H23 lung 101% | NCI-H226 lung 97.4% | NCI-H322M lung 103% | HOP-62 NSCLC 101% | NCI-H460 lung 116% | NCI-H522 lung 70% | A549/ATCC NSCLC 93.8% | 786-0 renal 104% | COLO 205 colon 117% | DU-145 prostate 118% | K-562 leukemia 95.4% | MALME-3M melanoma 94.6% | MDA-MB-231 breast 88.2% | RXF 393 renal 113% | SF-268 CNS 105% | SF-295 CNS 99.2% | SF-539 CNS 107% | UACC-257 melanoma 109% | M14 melanoma 104%

COc1ccc(-c2nc(SCCC(C)C)nc(Nc3ccc(C(=O)O)cc3)c2C#N)cc1
inactive: NCI-H23 lung 92.4% | NCI-H226 lung 91.4% | NCI-H322M lung 88.1% | HOP-62 NSCLC 95.7% | NCI-H460 lung 89.5% | NCI-H522 lung 69.2% | A549/ATCC NSCLC 67.2% | 786-0 renal 97% | COLO 205 colon 104% | DU-145 prostate 93.2% | K-562 leukemia 67.8% | MDA-MB-231 breast 98% | RXF 393 renal 90.1% | SF-268 CNS 89.4% | SF-295 CNS 80.5% | SF-539 CNS 91.3% | UACC-257 melanoma 95.2% | M14 melanoma 102%
active: MALME-3M melanoma -52%

O=C1/C=C/[C@@H](O)[C@@H]2C[C@@H](O)C[C@H]2/C=C/CCC[C@H]([C@@H](O)CO)O1
inactive: NCI-H23 lung 93% | NCI-H226 lung 106% | NCI-H322M lung 91.9% | HOP-62 NSCLC 108% | NCI-H460 lung 115% | NCI-H522 lung 92.8% | A549/ATCC NSCLC 96.1% | 786-0 renal 50.3% | COLO 205 colon 94.3% | DU-145 prostate 135% | K-562 leukemia 95.2% | MALME-3M melanoma 64.4% | MDA-MB-231 breast 91.6% | RXF 393 renal 24.9% | SF-268 CNS 60.8% | SF-295 CNS 87.7% | SF-539 CNS 74.3% | UACC-257 melanoma 69.3% | M14 melanoma 68.8%

CC(SC(C)C(=O)N/N=C/c1cccc(Cl)c1)C(=O)N/N=C\c1cccc(Cl)c1 (configuration not stated)
inactive: NCI-H23 lung 86.8% | NCI-H226 lung 93.2% | NCI-H322M lung 84.3% | HOP-62 NSCLC 90.4% | NCI-H460 lung 20.5% | NCI-H522 lung 60% | A549/ATCC NSCLC 15.2% | 786-0 renal 90.9% | COLO 205 colon 74.7% | DU-145 prostate 71.9% | K-562 leukemia 79.7% | MALME-3M melanoma 88.9% | MDA-MB-231 breast 28.1% | RXF 393 renal 91.2% | SF-268 CNS 69% | SF-295 CNS 66.2% | SF-539 CNS 106% | UACC-257 melanoma 104% | M14 melanoma 85.1%

CCC1N=C(N)N=C(N)N1c1ccc(Cl)cc1 (configuration not stated)
inactive: NCI-H23 lung 89.4% | NCI-H226 lung 96.5% | NCI-H322M lung 90.4% | HOP-62 NSCLC 102% | NCI-H460 lung 39.1% | NCI-H522 lung 90.9% | A549/ATCC NSCLC 38% | 786-0 renal 58.6% | COLO 205 colon 121% | DU-145 prostate 105% | K-562 leukemia 57.1% | MALME-3M melanoma 61.6% | MDA-MB-231 breast 99.5% | RXF 393 renal 89.3% | SF-268 CNS 77.2% | SF-295 CNS 88.9% | SF-539 CNS 109% | UACC-257 melanoma 88.1% | M14 melanoma 79.7%
